# Test results published in the supplement of paper PMC8728848.
# The full list was thinned out, with the strongest signals kept by preference.
# B1: MCL (Mus musculus), Q9Z2H6 (protein)
# chain: MWLEESQMKSKGTRHPQLIPCVFAVVSISFLSACFISTCLVTHHYFLRWTRGSVVKLSDYHTRVTCIREEPQPGATGGTWTCCPVSWRAFQSNCYFPLNDNQTWHESERNCSGMSSHLVTINTEAEQNFVTQLLDKRFSYFLGLADENVEGQWQWVDKTPFNPHTVFWEKGESNDFMEEDCVVLVHVHEKWVWNDFPCHFEVRRICKLPGITFNWKPSK
# What was measured:
# Assay in all cases: glycan array binding signal (z-score within array); higher = stronger binding
# Settings in all cases: glycan notation: IUPAC condensed, linker removed
# [1] = molecular target: Fuc(a1-2)[Gal(a1-3)]Gal(b1-4)Glc
# Procedure, shortened: (§1)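 Negative Z-scores can be read as non-binding. The Z-score is calculated within each array and then averaged across arrays of one protein sequence at different concentrations or buffers and across linkers. Arrays, 3228 in all, were curated from the Consortium for Functional Glycomics database and kept only where the protein sequence was available.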
# [2] = molecular target: Fuc(a1-2)[Gal(a1-3)]Gal(b1-4)[Fuc(a1-3)]GlcNAc
# Procedure, shortened: as §1
# [3] = molecular target: Fuc(a1-2)[GalNAc(a1-3)]Gal
# Procedure, shortened: as §1
# [4] = molecular target: Fuc(a1-2)[GalNAc(a1-3)]Gal(b1-3)GlcNAc
# Procedure, shortened: as §1
# [5] = molecular target: Fuc(a1-3)[Gal(b1-4)]GlcNAc(b1-2)Man(a1-6)[Gal(b1-4)GlcNAc(b1-2)Man(a1-3)]Man(b1-4)GlcNAc(b1-4)GlcNAc
# Procedure, shortened: as §1
# [6] = molecular target: Fuc(a1-3)[Gal(b1-4)]GlcNAc(b1-3)Gal(b1-3)[Fuc(a1-4)]GlcNAc
# Procedure, shortened: as §1
# [7] = molecular target: Fuc(a1-3)[Gal(b1-4)]GlcNAc6S
# Procedure, shortened: as §1
# [8] = molecular target: Fuc(b1-3)GlcNAc
# Procedure, shortened: as §1
# [9] = molecular target: Gal(a1-3)Gal(b1-3)GlcNAc
# Procedure, shortened: as §1
# [10] = molecular target: Gal(a1-3)Gal(b1-4)GlcNAc
# Procedure, shortened: as §1
# [11] = molecular target: Gal(b1-2)Gal
# Procedure, shortened: as §1
# [12] = molecular target: Gal(b1-3)Gal
# Procedure, shortened: as §1
# [13] = molecular target: Gal(b1-3)GlcNAc
# Procedure, shortened: as §1
# [14] = molecular target: Gal(b1-3)GlcNAc(b1-2)Man(a1-3)[Gal(b1-3)GlcNAc(b1-2)Man(a1-6)]Man(b1-4)GlcNAc(b1-4)GlcNAc
# Procedure, shortened: as §1
# [15] = molecular target: Gal(b1-4)GlcNAc(b1-3)Gal(b1-4)Glc
# Procedure, shortened: as §1
# [16] = molecular target: Gal3S(b1-3)[Fuc(a1-4)]GlcNAc
# Procedure, shortened: as §1
# [17] = molecular target: Gal6S(b1-4)Glc
# Procedure, shortened: as §1
# [18] = molecular target: GalNAc(a1-3)GalNAc
# Procedure, shortened: as §1
# [19] = molecular target: GlcNAc(b1-3)GalNAc
# Procedure, shortened: as §1
# [20] = molecular target: GlcNAc(b1-3)[GlcNAc(b1-6)]Gal(b1-4)GlcNAc
# Procedure, shortened: as §1
# [21] = molecular target: GlcNAc(b1-6)Gal(b1-4)GlcNAc
# Procedure, shortened: as §1
# [22] = molecular target: Neu5Ac(a2-3)Gal(b1-3)GalNAc(b1-3)Gal(b1-4)GlcNAc
# Procedure, shortened: as §1
# [23] = molecular target: Neu5Ac(a2-3)Gal(b1-3)GlcNAc
# Procedure, shortened: as §1
# [24] = molecular target: Neu5Ac(a2-3)Gal(b1-3)GlcNAc(b1-3)Gal(b1-3)GlcNAc
# Procedure, shortened: as §1
# [25] = molecular target: Neu5Ac(a2-3)Gal(b1-3)[Fuc(a1-4)]GlcNAc(b1-3)Gal(b1-4)[Fuc(a1-3)]GlcNAc
# Procedure, shortened: as §1
# [26] = molecular target: Neu5Ac(a2-3)Gal(b1-3)[Neu5Ac(a2-3)Gal(b1-4)]GlcNAc
# Procedure, shortened: as §1
# [27] = molecular target: Neu5Ac(a2-3)Gal(b1-3)[Neu5Ac(a2-6)]GalNAc
# Procedure, shortened: as §1
# [28] = molecular target: Neu5Ac(a2-3)Gal(b1-4)GlcNAc6S
# Procedure, shortened: as §1
# [29] = molecular target: Neu5Ac(a2-3)Gal(b1-4)[Fuc(a1-3)]GlcNAc(b1-3)Gal
# Procedure, shortened: as §1
# [30] = molecular target: Neu5Ac(a2-3)Gal(b1-4)[Fuc(a1-3)]GlcNAc6S
# Procedure, shortened: as §1
binder,measurement,setting,value
B1,glycan array binding signal (z-score),[1],-0.321
same,glycan array binding signal (z-score),[2],0.241
same,glycan array binding signal (z-score),[3],-0.254
same,glycan array binding signal (z-score),[4],0.999
same,glycan array binding signal (z-score),[5],5.26
same,glycan array binding signal (z-score),[6],0.601
same,glycan array binding signal (z-score),[7],-0.78
same,glycan array binding signal (z-score),[8],-0.475
same,glycan array binding signal (z-score),[9],2.63
same,glycan array binding signal (z-score),[10],3.06
same,glycan array binding signal (z-score),[11],-0.362
same,glycan array binding signal (z-score),[12],-0.472
same,glycan array binding signal (z-score),[13],0.168
same,glycan array binding signal (z-score),[14],-0.92
same,glycan array binding signal (z-score),[15],0.482
same,glycan array binding signal (z-score),[16],0.263
same,glycan array binding signal (z-score),[17],0.143
same,glycan array binding signal (z-score),[18],-0.708
same,glycan array binding signal (z-score),[19],0.005
same,glycan array binding signal (z-score),[20],-0.357
same,glycan array binding signal (z-score),[21],-0.735
same,glycan array binding signal (z-score),[22],-0.471
same,glycan array binding signal (z-score),[23],0.527
same,glycan array binding signal (z-score),[24],0.595
same,glycan array binding signal (z-score),[25],-0.245
same,glycan array binding signal (z-score),[26],2.08
same,glycan array binding signal (z-score),[27],0.696
same,glycan array binding signal (z-score),[28],-0.011
same,glycan array binding signal (z-score),[29],-0.251
same,glycan array binding signal (z-score),[30],0.138
